A selection: hits, their analogues and other compounds. The true share with any hit is near 9.8%.
KDM4E inh – qHTS Assay for Inhibitors of Human Jumonji Domain Containing 2E (JMJD2E) | 1.6% of 230,000 active | Lysine-specific demethylase 4E (Homo sapiens), B2RXH2 | Potency, µM (highest dose often 57.1 µM), hits mostly inhibitors | JMJD2E catalytic domain, FDH-coupled NADH fluorescence (FDH is formaldehyde dehydrogenase); note: nearly all actives have a fitted effect of over 50% in size
HPGD inh – qHTS Assay for Inhibitors of HPGD (15-Hydroxyprostaglandin Dehydrogenase). 15-hydroxyprostaglandin dehydrogenase [NAD(+)] (Homo sapiens), P15428. purified HPGD, NADH fluorescence kinetic, PGE2 substrate. Potency, µM, hits mostly inhibitors. 4.3% of 150,000 active. AID 894, 2007
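20 nM HPGD preincubated 15 min at room temperature with compound in 50 mM Tris-HCl pH 8, 0.01% Tween 20. Started with 1 mM NAD+ and 30 uM prostaglandin E2; NADH fluorescence (360/450 nm) read 5 times over 30-s intervals, last minus first.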
ALDH1A1 block – qHTS Assay for Inhibitors of Aldehyde Dehydrogenase 1 (ALDH1A1). Aldehyde dehydrogenase 1A1 (Homo sapiens), P00352. Purified ALDH1A1, NADH fluorescence, propionaldehyde substrate. Potency, µM (doses to about 75.3 µM), actives largely listed as inhibitors. 7.3% of 220,000 active. AID 1030, 2008
HttQ103 aggreg – qHTS Multiplex Assay to Identify Dual Action Probes in a Cell Model of Huntington: Aggregate Formation (GFP); PC12 HttQ103-GFP aggregates, Acumen cytometry, 40 h; Potency, µM (series often up to 46.1 µM), most hits filed as inhibitors; 1.1% of 220,000 active; AID 1688, 2009; active = well fitted curve in the direction sought with a large enough effect; inconclusive = small, poorly fitted or top-dose-only effect, or another doubt; inactive = no such curve, though single readings can be large; an effect the other way counts as inactive or inconclusive; note: nearly all actives have a fitted effect of over 60% in size
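Read-out: GFP aggregate count by laser scanning cytometer (488 nm excitation, 500-530 nm emission, 1–25 µm objects >6 SD above background). Cells: PC12, inducible HTTex1-Q103-GFP, 100 nM tebufenozide; compounds titrated.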
HTT ATP protect – qHTS Multiplex Assay to Identify Dual Action Probes in a Cell Model of Huntington: Cytoprotection (ATP); PC12 HTT-Q103 induced, cytoprotection, ATP luminescence, 40 h; Potency, µM (titrated, usually from 56.4 µM), actives largely listed as activators; 0.14% of 230,000 active; AID 1471, 2008; active = well fitted curve in the direction sought with a large enough effect; inconclusive = small, poorly fitted or top-dose-only effect, or another doubt; inactive = no such curve, though single readings can be large; an effect the other way counts as inactive or inconclusive; note: nearly all actives have a fitted effect of over 45% in size
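Huntington model: PC12 line, ecdysone-inducible HTTQ103 exon1–GFP, tebufenozide 100 nM. Test articles in a dose series. Endpoint luminescence from cellular ATP.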
CBFb-RUNX1 inh – qHTS Assay for Compounds Blocking the Interaction Between CBF-beta and RUNX1 for the Treatment of Acute Myeloid Leukemia; Runt-related transcription factor 1 (Homo sapiens) + Core-binding factor subunit beta …; AlphaScreen CBFb-His/RUNX1-biotin binding, biochemical; Potency, µM (doses to about 59.8 µM), hits mostly inhibitors; 230,000 tested, under 10 active; AID 1477, 2009; active = well fitted curve in the direction sought with a large enough effect; inconclusive = small, poorly fitted or top-dose-only effect, or another doubt; inactive = no such curve, though single readings can be large; an effect the other way counts as inactive or inconclusive
Target sequence (Q01196 whole entry, looked up): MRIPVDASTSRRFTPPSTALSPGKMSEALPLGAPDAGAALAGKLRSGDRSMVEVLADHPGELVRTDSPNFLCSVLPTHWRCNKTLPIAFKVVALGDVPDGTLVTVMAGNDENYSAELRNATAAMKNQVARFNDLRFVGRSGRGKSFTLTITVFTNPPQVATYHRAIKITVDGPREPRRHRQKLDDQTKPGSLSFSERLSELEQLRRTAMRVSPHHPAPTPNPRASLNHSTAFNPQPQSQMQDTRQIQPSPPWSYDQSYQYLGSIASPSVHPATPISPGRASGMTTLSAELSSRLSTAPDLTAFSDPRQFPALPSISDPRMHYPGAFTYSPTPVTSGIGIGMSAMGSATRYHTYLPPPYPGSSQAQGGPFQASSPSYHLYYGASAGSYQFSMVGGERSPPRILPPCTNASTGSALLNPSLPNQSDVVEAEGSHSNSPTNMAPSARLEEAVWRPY
Target sequence (Q13951 whole entry, looked up): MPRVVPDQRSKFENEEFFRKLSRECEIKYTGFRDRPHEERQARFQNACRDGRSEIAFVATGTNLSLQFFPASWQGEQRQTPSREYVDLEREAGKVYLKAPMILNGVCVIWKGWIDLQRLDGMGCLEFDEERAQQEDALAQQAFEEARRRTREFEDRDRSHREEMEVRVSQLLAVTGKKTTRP
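Interaction loss through any mechanism counts as activity. Pre-formed complex of His-CBF-beta and biotin-RUNX1 (30 nM apiece) is incubated with compound 15 min, then with 50 ng nickel and 50 ng streptavidin beads for 90 min before AlphaScreen detection.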
Numbers stand for hits; n = inactive; u = inconclusive; x = no result shown; [ ] = remark or other dose. Unless noted, calls come from the whole dose curve; as a rule, active = well fitted inhibition curve with a large enough effect (not every such curve was filed as active); inconclusive = small, poorly fitted or top-dose-only effect, or another doubt; inactive = no such curve, though single readings can be large or run the other way.

SMILES	KDM4E inh	HPGD inh	ALDH1A1 block	HttQ103 aggreg	HTT ATP protect	CBFb-RUNX1 inh
Cc1nn(Cc2ccccc2Cl)c(C)c1NC(=O)CCCn1nc(C)c([N+](=O)[O-])c1C	n	n	15.8µM	n	n	n
Cc1ccc(S(=O)(=O)NCCCCCC(=O)NC(C)(C)CO)cc1	n	n	7.94µM	n	n	n
COc1ccccc1CC(=O)NCC1CCCO1 (stereo not drawn)	n	25µM	n	n	n	n
CCCc1[nH]n(-c2nc3ccccc3s2)c(=O)c1C=NCCCN(CC)CC	n	x	n	n[9.22 µM]	n[10 µM]	n
Cc1ccc(N/N=C2/CCCNC2=O)cc1	n	n	22µM	n	n	n
O=C1CN(C(=O)Cn2ncc(Cl)c(Cl)c2=O)c2ccccc2N1	n	x	3.16µM	11.2µM	n	n
Cc1cnn(-c2nc(-c3ccccc3)cc(-c3ccccc3)n2)c1	u	x	n	n[9.22 µM]	n[10 µM]	u
O=c1c(-c2ccccc2)coc2cc(O)cc(O)c12	n	6.3µM	11µM	x	n	u
CCOC(=O)C1CCCN(CC(O)COc2cccc(C)c2)C1 (stereo not drawn)	n	25µM	n	n	x	n
Cc1nn(-c2ccccc2)c2c1C(c1ccc(O)c(O)c1)N1C(=N2)C(Nc2ccccc2)=Nc2ccccc21 (stereo not drawn)	18µM	n	n	n	n	n
Cc1cc(/C=N/N2CCN(C)CC2)c(C)n1-c1ccccc1F	u	x	11.2µM	n	n	u
COc1ccccc1OC[C@H](O)CN1CCN(CC(=O)Nc2c(C)cccc2C)CC1	x	x	x	x	n[1.9 µM]	x
CC1=C(/C=C/C(C)=C/C=C/C(C)=C/C(=O)O)C(C)(C)CCC1O (stereo not drawn)	x	x	6.3µM	x	n	n
O=C(NC(=S)Nc1ccc(S(=O)(=O)N2CCCC2)cc1)C1CCC1	n	n	u	n	x	n
O=C(NC(=S)Nc1ccc(S(=O)(=O)N2CCCCCC2)cc1)c1cccs1	n	n	12.6µM	n	n[10 µM]	n
Cc1c(C(=O)Nc2nc3ccccc3[nH]2)oc2ccccc12	3.2µM	n	n	u	n[1.9 µM]	n
O=[N+]([O-])c1ccc(CN2CCN(c3ccc4ccccc4n3)CC2)cc1	n	x	n	n	n	n
COc1ccc(S(=O)(=O)Nc2ccc(Oc3ncccn3)c(Cl)c2)cc1	n	14µM	n	n	n	n
CC(CCc1nc2ccccc2s1)(c1ccc(O)cc1)c1ccc(O)cc1	x	u	n[13.5 µM]	x	n[10 µM]	x
CNC(=O)[C@@]1(C)C=C[C@@H](Cc2ccccc2)N1C(=O)OC	n	n	n	n	n	n[2.36 µM]
COc1ccc(/C=N/NC(=O)Nc2cccc3nsnc23)cc1	n	u	n	n	n[10 µM]	n
COc1cccc(-n2nc3c(=O)n(Cc4ccccc4Cl)nc(C)c3c2C)c1	n	n	n	n	n[10 µM]	n
O=C(NC(=S)Nc1ccc(S(=O)(=O)Nc2nccs2)cc1)c1ccc(F)cc1	n	n	18µM	n	n[10 µM]	n
COCCN1C(=O)CC(NNC(=O)c2ccc(S(=O)(=O)N3CCCC3)cc2)C1=O (stereo not drawn)	n	x	n	n[9.22 µM]	n[10 µM]	n
O=c1cccccc1NN=C1CCCCC1	n	x	x	n[9.22 µM]	n[10 µM]	n
SMILES	KDM4E inh	HPGD inh	ALDH1A1 block	HttQ103 aggreg	HTT ATP protect	CBFb-RUNX1 inh
CC(=O)N(\C=C/C=C/C=C1\Sc2ccccc2C1=O)c1ccccc1	14µM	x	18µM	n	n[10 µM]	n
COc1ccc(NS(=O)(=O)c2cc(C(=O)O)ccc2C)cc1	n	n	n	n	n	n
CN(c1ccc(C(=O)NC2CC2)cc1)S(=O)(=O)c1ccccc1	n	12.6µM	n	n	n[0.074 µM]	n
Cc1ccc(NC2=C(Cl)C(=O)c3ccccc3C2=O)cc1	n	x	n	10µM	n[10 µM]	n
COc1cc(C(C#N)N2N=C(c3ccccc3)CC2c2ccccc2)ccc1O (stereo not drawn)	n	n	u	n	n	n
CC1(C)CC(=O)C2=C(C1)NC(SCC(N)=O)=C(C#N)C21CCCCC1	u	n	u	n	n	n
Cn1c(=O)cc(OCCCC(=O)NC2CCCC2)c2ccccc21	n	14µM	n	n	n	n
O=C(CCCOc1ccc(Cl)cc1Cl)n1nnc2ccccc21	n	8.9µM	n	n	n[10 µM]	n
O=C(O)CCC(=O)N1CCC[C@H]1C(=O)O	n	x	x	n[9.22 µM]	n[10 µM]	n
CCC(=O)Nc1ccc(N2CCCCC2)cc1	n	n	n	u	n	n
O=C(NC(=S)NNC(=O)[C@H]1C[C@@H]1c1ccccc1)c1ccc(F)cc1	u	x	25.1µM	n[9.22 µM]	n[10 µM]	n
Clc1cc(Sc2ccc(Br)cc2)nnc1-c1ccccc1	n	n	1µM	n	n	n
O=C(CCN1CCN(CCO)CC1)Nc1ccc(C2CCCC2)cc1	n	x	u	n[9.22 µM]	n	n
CCCCCCCN(C(=O)CCl)c1ccccc1C	n	n	0.501µM	n	n[10 µM]	n
Cc1ccccc1OCC(=O)N/N=C/c1ccc(Sc2nc3ccccc3s2)o1	n	n	n	n	n	n
Cc1c(N2C(=O)/C(=C\C3CC=CCC3)SC2=S)c(=O)n(-c2ccccc2)n1C (stereo not drawn)	u	x	1.3µM	n	u	n
Cc1sc(-n2c(C)ccc2C)c(C#N)c1C	n	17.8µM	22.4µM	u	u	n
Cc1[nH]n(-c2ncc(-c3ccccc3)s2)c(=O)c1C(c1ccc(Br)cc1)C(C#N)C#N (stereo not drawn)	n	10µM	13µM	n	n[10 µM]	n
Cc1cc(N2CCOCC2)c2c(N)c(Br)cc(C)c2n1	u	n	n	2µM	n	n
O=C(CSc1ccccc1Cl)c1ccco1	n	n	n	n[9.22 µM]	n	n
CC1(C)CC(=O)C=C(N=CC2=C(O)CC(C)(C)CC2=O)C1	n	n	8.9µM	n	n	n
COc1ccc(OC)c(N=CC2=C(O)CC(C)(C)CC2=O)c1	u	n	13µM	n	n	n
Cc1ccc2[nH]c3c(c2c1)CN(C(=O)CN1CCN(c2cccc(C)c2C)CC1)CC3	22.4µM	u	4.47µM	n	n[0.074 µM]	n
O=C(c1ccccc1)c1cccn1CC(=O)N1CCc2ccccc2C1	n	x	n	n	n	n
Cc1ccccc1C(O)c1ccccn1 (stereo not drawn)	n	n	n	n	n	n
